Consider three compounds from PubChem BioAssay AID463218 (Sanford-Burnham Center for Chemical Genomics, 2010).

Structures are written as SMILES. About 3,700 (84%) of roughly 4,400 compounds were called active.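 How the source made its calls: active means inhibition above about 39% in either of two replicate wells at 20 µM (limit read from the data); inactive means the rest.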 The set was probably picked from earlier hits. The list is a sample of the results.

The test can be described thus: growth inhibition of tim23-1 ts yeast, retest – luminescence, single concentration, confirmation (AID 463218).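 Further: temperature-sensitive tim23-1 mutant grown at 25 °C; 0% = DMSO wells with yeast and 100% = medium wells without yeast.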 As to conditions: S. cerevisiae tim23-1 growth, BacTiter-Glo luminescence, 24 h; at 20 µM; hits give high values.
As usually defined, the inhibition is how much of the control response was suppressed. Turning to `Cc1ccc(-c2nc3ccccc3c(=O)n2-c2ccc(Br)cn2)cc1`, the inhibition is 53.6% (active). For `Cc1cc2ccccn2c1C(C[N+](=O)[O-])c1c(F)cccc1Cl` (stereo not drawn), the inhibition was 58.5% (active). In the case of `COc1cccc(N2C(=O)NC(=O)/C(=C\c3ccc([N+](=O)[O-])s3)C2=O)c1`, the inhibition is 78.3% (active).
